Consider 28 molecules from PubChem BioAssay (Tox21).

Test [1] concerns the target Nuclear receptor subfamily 1 group I member 2 (Rattus norvegicus) (UniProt Q9R1A7). Briefly: Rat pregnane X receptor (rPXR) activation by small molecules, qHTS assay (AID 1346983). Also: nearly all actives have a fitted effect of over 20% in size. Also: potency is read from the fitted curve at half-maximal effect. To be noted: rPXR luciferase reporter cells, One-Glo luminescence, 24 h; max activation: hits give high values. The method, boiled down: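 Cell-based rPXR activation assay: rPXR cells, 2,000 per well, rested 5hr at 37 C, then exposed to compounds in DMSO for 24 hr at 37 C. Luciferase activity read by One-Glo luminescence after 30 min at room temperature.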

Test [2] concerns the target Nuclear receptor subfamily 1 group I member 2 (Homo sapiens) (UniProt O75469). Briefly: CYP3A4 induction through human pregnane X receptor (PXR) by small molecules, qHTS assay (AID 1346984). Also: nearly all actives have a fitted effect of over 40% in size. The gist of the method: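 Steps: seed DPX-2 cells, 5 hr at 37C; pin-transfer compounds; 24 hr at 37C; add Luciferin-IPA (3uM final), 3 hr at 37C; add One-Glo, 30 min RT; read luminescence.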
(In general: Quantitative high-throughput screening tests each substance at several concentrations.)

Test [3] deals with Cytochrome P450 2D6 (Homo sapiens) (UniProt P10635). Briefly: Cytochrome P450 Family 2 Subfamily D Member 6 (CYP2D6) small molecule antagonists: luciferase reporter qHTS assay (AID 1671196). Also: nearly all actives have a fitted effect of over 50% in size. Also: potency is read from the fitted curve at half-maximal effect. As to activity change, negative = inhibition: series mostly up to about 120 µM. The method, boiled down: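 P450-Glo format: CYP2D6 converts a proluciferin substrate to luciferin in an NADPH-driven reaction lasting 1 h at room temperature. Light output, proportional to CYP2D6 activity, reflects interference by test chemicals.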
Chain of Cytochrome P450 2D6 (Homo sapiens) (P10635 whole entry, looked up): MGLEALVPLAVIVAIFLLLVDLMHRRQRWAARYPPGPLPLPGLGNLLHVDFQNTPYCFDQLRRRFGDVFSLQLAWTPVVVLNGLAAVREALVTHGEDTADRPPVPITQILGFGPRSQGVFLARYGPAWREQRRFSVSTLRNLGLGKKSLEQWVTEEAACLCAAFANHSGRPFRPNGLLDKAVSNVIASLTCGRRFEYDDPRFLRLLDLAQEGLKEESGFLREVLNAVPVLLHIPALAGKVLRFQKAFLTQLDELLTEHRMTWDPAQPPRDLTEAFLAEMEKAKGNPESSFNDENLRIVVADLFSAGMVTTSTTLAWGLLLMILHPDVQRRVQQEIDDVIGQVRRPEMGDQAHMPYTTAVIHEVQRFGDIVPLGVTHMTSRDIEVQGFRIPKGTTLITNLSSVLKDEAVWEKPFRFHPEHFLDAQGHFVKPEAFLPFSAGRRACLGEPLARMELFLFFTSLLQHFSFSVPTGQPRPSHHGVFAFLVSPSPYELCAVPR
Background: In a reporter assay the amount or activity of a reporter protein is the signal.

For test [4], the target named is Cytochrome P450 2C19 (Homo sapiens) (UniProt P33261). Briefly: Cytochrome P450 Family 2 Subfamily C Member 19 (CYP2C19) small molecule antagonists: luciferase reporter qHTS assay (AID 1671197). Also: nearly all actives have a fitted effect of over 65% in size. Also: potency is read from the fitted curve at half-maximal effect. As to activity change, negative = inhibition: series mostly up to about 120 µM. The gist of the method:
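Quantitative high-throughput screen of the Tox21 library using CYP2C19 with proluciferin substrate. Reaction: NADPH regeneration, 37C, 1 h, after 10 min compound preincubation at room temperature. Readout: luminescence.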

For test [5], the target named is Cytochrome P450 2C9 (Homo sapiens) (UniProt P11712). Briefly: Cytochrome P450 Family 2 Subfamily C Member 9 (CYP2C9) small molecule antagonists: luciferase reporter qHTS assay (AID 1671198). Also: nearly all actives have a fitted effect of over 50% in size. Also: potency is read from the fitted curve at half-maximal effect. As to activity change, negative = inhibition: series mostly up to about 120 µM. The gist of the method:
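P450-Glo proluciferin substrate with CYP2C9 enzyme; 10 min RT preincubation, then NADPH regeneration 1 h at 37C; luciferin detection reagent 20 min RT, luminescence in relative luminescence units.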

The target of test [6] is Cytochrome P450 1A2 (Homo sapiens) (UniProt P05177). Briefly: Cytochrome P450 Family 1 Subfamily A Member 2 (CYP1A2) small molecule antagonists: luciferase reporter qHTS assay (AID 1671199). Also: nearly all actives have a fitted effect of over 50% in size. Also: potency is read from the fitted curve at half-maximal effect. As to activity change, negative = inhibition: series mostly up to about 120 µM. The method, boiled down: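 Inhibition of CYP1A2 conversion of proluciferin to luciferin, detected by luminescence. Reaction run 1 h at room temperature with NADPH regeneration after brief compound preincubation.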
Chain of Cytochrome P450 1A2 (Homo sapiens) (P05177 whole entry, looked up): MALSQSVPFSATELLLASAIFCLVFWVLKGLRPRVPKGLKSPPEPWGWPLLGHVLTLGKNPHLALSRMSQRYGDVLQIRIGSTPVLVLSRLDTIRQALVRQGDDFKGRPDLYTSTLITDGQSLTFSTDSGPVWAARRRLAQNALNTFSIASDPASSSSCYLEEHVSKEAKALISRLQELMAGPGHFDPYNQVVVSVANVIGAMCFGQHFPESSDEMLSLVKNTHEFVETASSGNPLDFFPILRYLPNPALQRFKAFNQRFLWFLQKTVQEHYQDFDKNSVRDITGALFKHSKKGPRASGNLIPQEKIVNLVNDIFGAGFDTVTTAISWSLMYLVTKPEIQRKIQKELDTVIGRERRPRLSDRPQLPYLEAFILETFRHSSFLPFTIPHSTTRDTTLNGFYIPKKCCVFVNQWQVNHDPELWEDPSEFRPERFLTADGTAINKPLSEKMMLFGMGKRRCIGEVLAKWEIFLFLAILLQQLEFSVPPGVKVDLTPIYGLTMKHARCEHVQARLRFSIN

The target of test [7] is Voltage-gated inwardly rectifying potassium channel KCNH2 (Homo sapiens) (UniProt Q12809). Briefly: Human Ether-a-go-go-Related Gene (hERG) channel small molecule antagonists: fluorescence cell-based qHTS assay (AID 1671200).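 Also: hERG-expressing U2OS cells given a thallium stimulus after FluxOR II dye loading; series mostly up to about 77 µM; nearly all actives have a fitted effect of over 50% in size.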 The gist of the method:
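Cell line hERG-U2OS; dye FluxOR II, 1 h RT dark; Tl+ stimulus; ex 480/em 540 nm, read each second for 2 min.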

Test [8] concerns the target Cytochrome P450 3A4 (Homo sapiens) (UniProt P08684). Briefly: Cytochrome P450 Family 3 Subfamily A Member 4 (CYP3A4) small molecule antagonists: luciferase reporter qHTS assay (AID 1671201). Also: nearly all actives have a fitted effect of over 50% in size. Also: potency is read from the fitted curve at half-maximal effect. As to activity change, negative = inhibition: series mostly up to about 120 µM. The method, boiled down: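 Room-temperature assay throughout: 10 min compound–enzyme/substrate preincubation, 1 h reaction after NADPH regeneration solution, 20 min detection. Luciferin formed from proluciferin substrate is quantified by luminescence.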

Inconclusive results are not listed. Unmarked numbers belong to inactive results. The source made the active and inactive calls. Calls follow the shape of the dose curve; as a rule, active = well fitted curve in the direction sought with a large enough effect in the repeat runs; inconclusive = weak or mixed curves; inactive = no such curve, though single readings can be large; an effect the other way counts as inactive or inconclusive.
% is scaled to controls: 0 for no effect and ±100 for the full control effect.

Chain of Nuclear receptor subfamily 1 group I member 2 (Rattus norvegicus) (Q9R1A7 whole entry, looked up): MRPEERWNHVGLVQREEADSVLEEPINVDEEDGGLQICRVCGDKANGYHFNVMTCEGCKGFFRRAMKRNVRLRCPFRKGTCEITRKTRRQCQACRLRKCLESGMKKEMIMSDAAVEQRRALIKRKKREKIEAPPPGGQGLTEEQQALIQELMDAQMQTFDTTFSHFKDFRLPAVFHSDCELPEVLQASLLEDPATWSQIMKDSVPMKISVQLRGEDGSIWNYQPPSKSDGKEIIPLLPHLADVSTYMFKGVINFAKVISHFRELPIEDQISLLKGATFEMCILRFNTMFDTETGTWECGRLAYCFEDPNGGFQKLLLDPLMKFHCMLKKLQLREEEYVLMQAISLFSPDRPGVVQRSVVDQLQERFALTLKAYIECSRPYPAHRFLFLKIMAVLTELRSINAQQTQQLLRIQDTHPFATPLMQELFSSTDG
Chain of Cytochrome P450 2C9 (Homo sapiens) (P11712 whole entry, looked up): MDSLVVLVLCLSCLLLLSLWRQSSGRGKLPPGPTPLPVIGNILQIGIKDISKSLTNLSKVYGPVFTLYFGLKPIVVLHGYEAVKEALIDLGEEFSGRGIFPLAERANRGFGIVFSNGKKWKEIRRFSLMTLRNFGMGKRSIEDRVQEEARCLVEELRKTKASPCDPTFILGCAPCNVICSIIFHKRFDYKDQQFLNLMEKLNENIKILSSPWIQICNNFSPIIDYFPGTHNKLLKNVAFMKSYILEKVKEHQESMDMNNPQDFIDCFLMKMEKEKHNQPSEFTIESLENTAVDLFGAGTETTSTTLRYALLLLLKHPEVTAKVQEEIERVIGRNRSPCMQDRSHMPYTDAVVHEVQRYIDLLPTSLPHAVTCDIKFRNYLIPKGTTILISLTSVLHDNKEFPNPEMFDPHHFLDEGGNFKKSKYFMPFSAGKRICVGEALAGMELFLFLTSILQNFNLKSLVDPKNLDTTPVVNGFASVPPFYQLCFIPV
Chain of Voltage-gated inwardly rectifying potassium channel KCNH2 (Homo sapiens) (Q12809 whole entry, looked up): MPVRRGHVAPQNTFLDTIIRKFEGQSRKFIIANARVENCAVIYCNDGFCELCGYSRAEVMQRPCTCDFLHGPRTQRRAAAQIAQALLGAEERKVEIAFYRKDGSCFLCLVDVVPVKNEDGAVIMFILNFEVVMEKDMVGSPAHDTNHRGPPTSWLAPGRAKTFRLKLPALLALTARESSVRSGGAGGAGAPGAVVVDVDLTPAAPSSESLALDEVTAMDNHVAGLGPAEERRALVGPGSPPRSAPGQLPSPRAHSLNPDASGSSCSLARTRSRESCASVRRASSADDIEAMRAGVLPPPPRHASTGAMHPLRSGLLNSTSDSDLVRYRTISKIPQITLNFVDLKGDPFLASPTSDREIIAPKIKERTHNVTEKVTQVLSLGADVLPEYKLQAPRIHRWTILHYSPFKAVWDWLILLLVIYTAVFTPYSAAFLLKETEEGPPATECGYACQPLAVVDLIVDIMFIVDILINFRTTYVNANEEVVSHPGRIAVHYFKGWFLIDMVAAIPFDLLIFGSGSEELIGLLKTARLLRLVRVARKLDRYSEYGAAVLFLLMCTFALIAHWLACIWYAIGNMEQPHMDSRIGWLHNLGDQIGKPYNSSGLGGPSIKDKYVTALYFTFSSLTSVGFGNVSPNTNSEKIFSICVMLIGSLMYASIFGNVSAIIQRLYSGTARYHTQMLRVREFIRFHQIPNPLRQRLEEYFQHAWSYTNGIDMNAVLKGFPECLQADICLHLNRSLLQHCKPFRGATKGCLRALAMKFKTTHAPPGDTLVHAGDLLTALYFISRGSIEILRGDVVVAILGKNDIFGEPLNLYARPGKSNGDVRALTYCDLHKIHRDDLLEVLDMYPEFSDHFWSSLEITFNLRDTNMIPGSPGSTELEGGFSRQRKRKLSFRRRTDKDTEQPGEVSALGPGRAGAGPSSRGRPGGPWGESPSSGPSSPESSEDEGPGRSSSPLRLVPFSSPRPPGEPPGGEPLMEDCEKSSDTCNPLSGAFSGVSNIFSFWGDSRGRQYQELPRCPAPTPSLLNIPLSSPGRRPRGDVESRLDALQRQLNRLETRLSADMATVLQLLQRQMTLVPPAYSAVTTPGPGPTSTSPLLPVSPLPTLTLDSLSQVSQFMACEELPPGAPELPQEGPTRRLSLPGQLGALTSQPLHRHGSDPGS
Chain of Cytochrome P450 3A4 (Homo sapiens) (P08684 whole entry, looked up): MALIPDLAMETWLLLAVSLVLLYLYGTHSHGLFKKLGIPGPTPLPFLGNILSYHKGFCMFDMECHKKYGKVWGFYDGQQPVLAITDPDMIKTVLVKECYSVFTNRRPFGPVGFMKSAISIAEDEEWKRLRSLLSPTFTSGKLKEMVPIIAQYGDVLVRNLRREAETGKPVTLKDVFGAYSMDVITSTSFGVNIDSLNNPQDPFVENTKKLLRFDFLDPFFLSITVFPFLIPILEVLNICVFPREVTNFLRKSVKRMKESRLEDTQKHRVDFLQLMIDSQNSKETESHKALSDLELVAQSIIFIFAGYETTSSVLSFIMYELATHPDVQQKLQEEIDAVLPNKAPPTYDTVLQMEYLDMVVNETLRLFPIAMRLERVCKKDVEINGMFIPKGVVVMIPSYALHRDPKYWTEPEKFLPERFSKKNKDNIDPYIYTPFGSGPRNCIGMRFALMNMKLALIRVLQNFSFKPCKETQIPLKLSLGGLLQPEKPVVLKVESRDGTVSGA
Chain of Cytochrome P450 2C19 (Homo sapiens) (P33261 whole entry, looked up): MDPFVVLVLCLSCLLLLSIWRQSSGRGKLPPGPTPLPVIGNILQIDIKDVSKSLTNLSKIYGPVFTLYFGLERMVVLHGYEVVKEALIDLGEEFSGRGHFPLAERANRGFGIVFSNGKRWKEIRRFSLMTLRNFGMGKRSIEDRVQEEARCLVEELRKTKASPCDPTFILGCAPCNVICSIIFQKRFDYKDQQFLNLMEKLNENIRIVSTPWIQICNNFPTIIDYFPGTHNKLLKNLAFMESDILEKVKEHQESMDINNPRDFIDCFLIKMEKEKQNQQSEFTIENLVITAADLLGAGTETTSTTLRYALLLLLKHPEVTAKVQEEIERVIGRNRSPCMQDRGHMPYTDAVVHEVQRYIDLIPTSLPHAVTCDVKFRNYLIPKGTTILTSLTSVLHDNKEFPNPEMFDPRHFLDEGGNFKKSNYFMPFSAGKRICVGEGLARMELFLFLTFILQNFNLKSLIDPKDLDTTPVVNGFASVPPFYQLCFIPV

In the case of `Nc1ccc(/C=C/c2ccc(N)cc2S(=O)(=O)O)c(S(=O)(=O)O)c1`, the max activation in test [1] was -1.81%. The molecule was classed as inactive in test [2]. Besides, the activity change, negative = inhibition was -0.348% [at 0.435 µM] in test [3]; 14.7% [at 0.435 µM] in test [4]; 3.26% [at 0.435 µM] in test [5]; 12.7% [at 0.435 µM] in test [6]; 0.168% [at 0.29 µM] in test [7]; 15.4% [at 0.435 µM] in test [8].
Take `O=c1cc(O)c(Cl)c[nH]1`: the max activation in test [1] is -3.03%. In test [2], the molecule was called inactive. Further, the Potency entry in test [3], in test [4], in test [5], in test [6], in test [7] and in test [8] was “inactive” throughout.
In the case of `Cc1ccc(S(=O)(=O)NC(=O)NC2CCCCCCC2)cc1`, in test [1], the max activation was -1.92%. The result in test [2] was inactive. The Potency entry in test [3], in test [6], in test [7] and in test [8] was “inactive” each time. Also, the Potency in test [5] was 11 µM (active).
In the case of `CCC1Nc2cc(Cl)c(S(N)(=O)=O)cc2S(=O)(=O)N1` (centres undefined), the max activation in test [1] was -2.65%. In addition, in test [2], the molecule was called inactive. Moreover, the Potency entry in test [3], in test [4], in test [6], in test [7] and in test [8] was “inactive” in each case.
Regarding `COCC(=O)Nc1c(I)c(C(=O)NCC(O)CO)c(I)c(C(=O)N(C)CC(O)CO)c1I` (centres undefined), in test [1], the max activation is -3.61%. For the same molecule, in test [2], the call was inactive. The Potency result in test [4], in test [6], in test [7] and in test [8] was “inactive” throughout.
On to `O=C(Oc1ccccc1C(=O)O)c1ccccc1O`, for which the max activation in test [1] is -2.38%. Besides, the molecule was classed as inactive in test [2]. Also, the Potency result in test [3], in test [6], in test [7] and in test [8] was “inactive” throughout.
In the case of `CC(=O)N(CC(O)CO)c1c(I)c(C(=O)NCC(O)CO)c(I)c(C(=O)NCC(O)CO)c1I` (centres undefined), the max activation in test [1] was -0.214%. Besides, the outcome in test [2] was inactive. In addition, the Potency result in test [3], in test [4], in test [6], in test [7] and in test [8] was “inactive” throughout.
Turning to `O=C(Nc1cccc(C2=NCCN2)c1)Nc1cccc(C2=NCCN2)c1`, the max activation in test [1] was -0.171%. Further, the result in test [2] was inactive. For the same molecule, in test [3], the Potency is 16.9 µM (active). The activity change, negative = inhibition in test [4] is -6.53% [at 23.6 µM]; in test [5], 0.456% [at 23.6 µM]; in test [6] it was 12% [at 23.6 µM]; in test [7], 4.21% [at 15.8 µM]; in test [8], 41.3% [at 23.6 µM].
As to `Nc1ccc(S(=O)(=O)Nc2ccccn2)cc1`, the max activation in test [1] was -1.43%. Besides, in test [2], the molecule was called inactive. Moreover, the Potency entry in test [3], in test [4], in test [5], in test [6] and in test [7] was “inactive” each time.
In the case of `Nc1ccc(S(=O)(=O)NC(=O)c2ccccc2)cc1`, the max activation in test [1] is -3.91%. Besides, the call in test [2] was inactive. The Potency entry in test [4], in test [6], in test [7] and in test [8] was “inactive” throughout.
In the case of `Cn1c(=O)c2c(ncn2CC2OCCO2)n(C)c1=O`, in test [1], the max activation was 6.17%. The call in test [2] was inactive. Moreover, the Potency result in test [3], in test [5], in test [7] and in test [8] was “inactive” each time.
Take `C[C@@H]1C[C@H]2[C@@H]3C[C@H](F)C4=CC(=O)C=C[C@]4(C)[C@@]3(F)[C@@H](O)C[C@]2(C)[C@@]1(O)C(=O)CO`: the Potency in test [1] is 1.41 µM (active).
Turning to `COc1ccc(OC)c(NC(=O)CC(C)=O)c1`, the Potency is 31.7 µM (active) in test [3]; 15.9 µM (active) in test [4]; 31.7 µM (active) in test [5]; 15.9 µM (active) in test [6]; 22.4 µM (active) in test [8]. The Potency entry in test [7] was “inactive”.
On to `CCc1nccnc1C`, for which the Potency result in test [3], in test [4], in test [5], in test [6], in test [7] and in test [8] was “inactive” in each case.
With `CC(C)C(=O)Nc1cccc(C(F)(F)F)c1`, the Potency result in test [3], in test [4], in test [5], in test [7] and in test [8] was “inactive” throughout. For the same molecule, the Potency in test [6] is 7.76 µM (active).
For `CC1(N)CCC(C(C)(C)N)CC1` (centres undefined), in test [3], the Potency was 20 µM (active). Also, the Potency entry in test [4], in test [5], in test [6], in test [7] and in test [8] was “inactive” in each case.
Take `CCCCOC(=O)[C@@H](C)Oc1ccc(Oc2ccc(C(F)(F)F)cn2)cc1`: the Potency result in test [3] was “inactive”. Further, the figures for the Potency in test [4], in test [5] and in test [6] were 25.3 µM (active), 16 µM (active) and 20.1 µM (active), respectively.
As to `Nc1cc(S(=O)(=O)O)ccc1S(=O)(=O)O`, the Potency result in test [3], in test [4], in test [5], in test [6], in test [7] and in test [8] was “inactive” in each case.
As to `CO/N=C(/C(=O)N[C@@H]1C(=O)N2C(C(=O)O)=C(Cn3nnc(C)n3)CS[C@H]12)c1csc(N)n1`, the Potency result in test [3], in test [4], in test [5], in test [6], in test [7] and in test [8] was “inactive” in each case.
For `Nc1cc(Cl)cc(S(=O)(=O)O)c1O`, the Potency entry in test [3], in test [6], in test [7] and in test [8] was “inactive” in each case. For the same molecule, the values for the Potency in test [4] and in test [5] were 41 µM (active) and 20.6 µM (active), respectively.
Turning to `O=C1c2ccccc2-c2ccccc21`, the Potency entry in test [3], in test [7] and in test [8] was “inactive” each time. Also, the Potency is 57.9 µM (active) in test [4], 65 µM (active) in test [5] and 0.58 µM (active) in test [6].
For `O=[Si]=O`, the Potency entry in test [3], in test [4], in test [5], in test [6], in test [7] and in test [8] was “inactive” in each case.
`O=P(O)(O)OCC(O)CO` (centres undefined): the Potency entry in test [3], in test [4], in test [5], in test [6], in test [7] and in test [8] was “inactive” in each case.
Consider `CC(=O)OC(C)c1ccccc1` (centres undefined), for which the Potency result in test [3], in test [4], in test [5], in test [6], in test [7] and in test [8] was “inactive” throughout.
On to `COc1cc([N+](=O)[O-])ccc1N`, for which the Potency result in test [3], in test [4], in test [5] and in test [7] was “inactive” each time. Moreover, the Potency in test [6] is 22.4 µM (active).
Turning to `CC(C)(C)NCCO`, the Potency entry in test [3], in test [4], in test [5], in test [7] and in test [8] was “inactive” throughout. For the same molecule, the Potency in test [6] was 39.9 µM (active).
Regarding `CCCCCCCCCCC`, the Potency entry in test [3], in test [4], in test [6], in test [7] and in test [8] was “inactive” each time. For the same molecule, the Potency in test [5] was 79.6 µM (active).
As to `CCOC(=O)OCC/C(SC(=O)OCC)=C(\C)N(C=O)Cc1cnc(C)nc1N`, in test [3], the Potency is 2.45 µM (active). In addition, the Potency entry in test [4], in test [5], in test [6] and in test [7] was “inactive” throughout.
